In PubChem BioAssay (NCATS):
“And” between values parts separate entries of the source, which are not always exact repeats. Equal entries are not always repeated. Inconclusive results are not listed. The source made the active and inactive calls. Unless noted, calls come from the whole dose curve; as a rule, active = well fitted curve in the direction sought with a large enough effect; inconclusive = small, poorly fitted or top-dose-only effect, or another doubt; inactive = no such curve, though single readings can be large; an effect the other way counts as inactive or inconclusive.

How the values were obtained:
[1] = AP1 Signaling Pathway (AID 357; active = well fitted curve in either direction with a large enough effect, not every such curve was filed as active; note: % is set by controls: 0 for no effect and ±100 for the full control effect); conditions: ME-180 AP-1-bla reporter, EGF-induced, beta-lactamase ratio, 5 h; at 7.69 µM (top of the series) unless noted
Outline: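 ME-180 cells with beta-lactamase reporter under AP-1 response element, stimulated with EC50 EGF; compounds tested in titration series, 5 h at 37 °C. CCF4 substrate added 2.5 h at room temperature; 460/530 nm emission ratio gave %activity and AC50.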

[2] = biological target: Cytochrome P450 1A2 (Homo sapiens) (UniProt P05177); assay: p450-cyp1a2 (AID 410; calls by dose curve; note: potency is the fitted concentration of half-maximal effect;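 for activity change, negative = inhibition: -100% = full effect of reference inhibitor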)
Outline: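 O-Demethylation of luciferin 6' methyl ether by human CYP1A2 is monitored as luciferase luminescence. Substrate sits at Km (100uM); enzyme is 20nM. Values are scaled to 57 uM furafylline as maximal inhibition.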

[3] = NFAT Signaling Pathway (AID 444; active = well fitted curve in either direction with a large enough effect, not every such curve was filed as active;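 note: carbachol stimulus at about its EC50 of 1 µM final; % is set by controls: 0 for no effect and ±100 for the full control effect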); conditions: Jurkat NFAT-bla M1, carbachol, beta-lactamase ratio, 5 h
Outline: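 Read-out: CCF4 FRET ratio (460 nm/530 nm) after 1 h RT dye loading, used for %activity and AC50 from titration series. Cells: Jurkat NFAT-β-lactamase/M1 line, treated with compound plus 1 uM carbachol for 5 h, 37 °C.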

[4] = Stat Signaling Pathway (AID 446; active = well fitted curve in either direction with a large enough effect, not every such curve was filed as active;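 note: ME-180 cervical cancer cells given 40 pM IL-6 alongside compound; SIE-controlled beta-lactamase reporter measured as 460/530 nm FRET emission ratio; % is set by controls: 0 for no effect and ±100 for the full control effect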); conditions: ME-180 (cervical carcinoma) SIE beta-lactamase reporter, IL-6 stimulated, 5 h
Outline: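 Overnight-plated ME-180 cells bearing a STAT Inducible Element beta-lactamase reporter; 5 h co-exposure to compound and 40 pM IL-6; values normalized to 300 pM IL-6 and 125 nM JAK inhibitor controls.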

[5] = biological target: Glucocorticoid receptor (Homo sapiens) (UniProt P04150); assay: GR-GFP Redistribution (AID 450;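 active = compounds whose dose series gives a full or clear partial fitted curve of increased nuclear translocation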; note: potency is the fitted concentration of half-maximal effect); conditions: U2OS GR-GFP nuclear translocation, laser cytometry, 2 h
[6] = biological target: Glucocorticoid receptor (Homo sapiens) (UniProt P04150); assay: GR-EFC Redistribution (AID 451; calls by dose curve; note: potency is the fitted concentration of half-maximal effect); conditions: CHO-K1 GR-EFC translocation, beta-gal luminescence, 2 h
Outline: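 Translocation of GR-ED fusion to nuclear EA restores b-gal, read by luminescence after 1 h room-temperature detection. Engineered CHO-K1 biosensor cells, 1,000/well, exposed 2 h at 37 C to titrations up to 46 uM final.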

[7] = biological target: Mitogen-activated protein kinase 10 (Mus musculus) (UniProt Q61831); assay: JNK3 AlphaScreen Assay (AID 530; active = well fitted curve in either direction with a large enough effect, not every such curve was filed as active;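 note: kinase came from lysate of stimulated human HepG2 cells; signal reports phosphorylation of biotinylated GST-cJun 1-79 at Ser73 with 10 µM ATP; % is set by controls: 0 for no effect and ±100 for the full control effect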)
Outline: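 qHTS titrations with 15 min compound pre-incubation before adding ATP (10 uM final). Read-out: AlphaScreen of Ser73-phosphorylated biotin-GST-cJun using HepG2 lysate JNK3 activated by IL-1β and TNFα.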

[8] = biological target: 3',5'-cyclic-AMP phosphodiesterase 4B (Homo sapiens) (UniProt Q07343); assay: qHTS Assay for Inhibitors of PDE-IV (AID 607; active = well fitted activation curve with a large enough effect in the main read-out, with a control signal flat, not every such curve was filed as active; note: % of control where 0% means no effect)
Outline: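 Live HEK293 cells with a modified cyclic nucleotide-gated (CNG) channel report intracellular cAMP via membrane-potential dye fluorescence (ex 535/em 590 nm). Endogenous PDE-IV was targeted. Compounds were tested at up to 22.9 uM final; RO 20-1724 100 uM served as control.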

[9] = qHTS Assay for Lipid Storage Modulators (AID 1519; calls by dose curve); conditions: Drosophila S3 cells, BODIPY lipid droplet/cell ratio, laser cytometry, cells loaded with oleic acid
Outline: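 Cells seeded at 5,000 per well were treated with compounds over a concentration series and loaded with oleic acid (400 uM, as added). Lipid droplet fluorescence (488 nm excitation, 500-530 nm channel) was read by laser-scanning cytometry and normalized to 20 uM Triacsin C.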

[10] = biological target: ATP-dependent 6-phosphofructokinase (Trypanosoma brucei brucei) (UniProt O15648); assay: qHTS Assay to Find Inhibitors of T. brucei phosphofructokinase: hit validation (AID 492961)
Outline: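 In this biochemical qHTS validation, titrated compounds were tested against 1.25 nM PFK with 0.1 mM ATP and 0.5 mM F6P. Percent activity came from controls lacking or containing enzyme.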

[11] = biological target: Ubiquitin carboxyl-terminal hydrolase 1 (Homo sapiens) (UniProt O94782); assay: Inhibitors of USP1/UAF1: Pilot qHTS (AID 504865);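 note: rhodamine fluorescence freed from ubiquitin-rhodamine substrate followed over time; top concentration of the series differs between compounds; % is set by controls: 0 for no effect and ±100 for the full control effect; nearly all actives have a fitted effect of over 35% in size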
Outline: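 Deubiquitinase activity followed as kinetic rhodamine fluorescence release from 150 nM Ub-Rho. 1 nM USP1/UAF1 with compound, after 15 min room-temperature preincubation, in HEPES pH 7.8 buffer containing TCEP, EDTA, BSA and Tween-20.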

[12] = biological target: Luciferin 4-monooxygenase (Photinus pyralis) (UniProt P08659); assay: Biochemical firefly luciferase enzyme assay for NPC (AID 624030);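 note: purified P. pyralis luciferase at 10 nM with luciferin and ATP substrate; 0% = DMSO and -100% = full luciferase inhibition by PTC124 control; nearly all actives have a fitted effect of over 70% in size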
Outline: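 Direct inhibition of firefly luciferase enzyme (10 nM final, 50 mM Tris Acetate) assessed by luminescence within 5 minutes. Percent activity scaled between DMSO and PTC124 positive control, with concentration-effect curves classified by fit quality and response.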

[13] = qHTS profiling for inhibitors of Plasmodium falciparum proliferation (AID 504749);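 note: 0% = DMSO vehicle and full inhibition = artemisinin control; nearly all actives have a fitted effect of over 60% in size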; conditions: P. falciparum in erythrocytes, SYBR Green DNA, 72 h
Outline: (§1)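 SYBR Green fluorescence of parasite DNA, read after lysis and overnight dark incubation, measured growth over 72 h in erythrocyte culture at 0.3% parasitemia and 2.5% hematocrit. Data normalised to DMSO and 0.29 uM artemisinin, with plate-drift correction.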

[14] = test system: AS120; assay: as above; conditions: P. falciparum in erythrocytes, SYBR Green DNA, 72 h; series mostly up to 28.7 µM
Outline: as §1

[15] = test system: CP238; assay: as above; conditions: P. falciparum in erythrocytes, SYBR Green DNA, 72 h; series mostly up to 12.8 µM
Outline: as §1

[16] = test system: CP265; assay: as above; conditions: P. falciparum in erythrocytes, SYBR Green DNA, 72 h; series mostly up to 12.8 µM
Outline: as §1

[17] = test system: FAB9; assay: as above; conditions: P. falciparum in erythrocytes, SYBR Green DNA, 72 h; series mostly up to 12.8 µM
Outline: as §1

[18] = biological target: Guanine nucleotide-binding protein G(i) subunit alpha-1 (Homo sapiens) (UniProt P63096); assay: qHTS Assay for Inhibitors of RGS12 GoLoco Motif Activity (Green Fluorophore) (AID 879);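 note: 0% = labeled peptide with Gαi1 and full inhibition = labeled peptide alone without protein; negative values mean loss of peptide binding seen as reduced polarization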
Outline: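 A drop in FITC polarization marked displacement of the FITC-tagged RGS12 GoLoco peptide (10 nM) from Gαi1 (50 nM). Compounds were incubated 10 min at room temperature in Tris pH 7.5 buffer containing 150 mM NaCl, 0.1 mM GDP and 0.05% NP40; unlabeled peptide titration served as control.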

[19] = biological target: Pyruvate kinase (Leishmania mexicana) (UniProt Q27686); assay: qHTS Validation Assay for Inhibitors of Leishmania Mexicana Pyruvate Kinase (AID 945);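 note: 0% = DMSO only neutral control wells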
Outline: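 Eight-point qHTS titrations in triplicate, data normalized to DMSO neutral control. Reaction: 0.2 nM LmPYK E451W mutant, 0.5 mM PEP, 0.1 mM ADP, 7 mM MgCl2, pH 7.2, one hour at room temperature; luminescent ATP detection.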

[20] = biological target: Pyruvate kinase PKM (Homo sapiens) (UniProt P14618); assay: qHTS Assay for Activators of Human Muscle Pyruvate Kinase (AID 954; active = well fitted curve in the direction sought with a large enough effect, not every such curve was filed as active;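 note: 0% = uninhibited enzyme and -100% = no enzyme or full thiadiazolimine inhibition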)
Outline: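 Screening used highly purified human pyruvate kinase M2 under submaximal activity, with PEP at its Km and ADP below Km. After an hour at room temperature, ATP was read by luciferase luminescence.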

[21] = at 7.69 µM (top of the series) unless noted
[22] = measured here: cell count channel max response
[23] = measured here: lipid channel max response
[24] = at 12.8 µM (top of the series), parasite line A
[25] = at 12.8 µM (top of the series), parasite line B
[26] = at 28.7 µM (top of the series), parasite line A

Chain of Ubiquitin carboxyl-terminal hydrolase 1 (Homo sapiens) (O94782 whole entry, looked up): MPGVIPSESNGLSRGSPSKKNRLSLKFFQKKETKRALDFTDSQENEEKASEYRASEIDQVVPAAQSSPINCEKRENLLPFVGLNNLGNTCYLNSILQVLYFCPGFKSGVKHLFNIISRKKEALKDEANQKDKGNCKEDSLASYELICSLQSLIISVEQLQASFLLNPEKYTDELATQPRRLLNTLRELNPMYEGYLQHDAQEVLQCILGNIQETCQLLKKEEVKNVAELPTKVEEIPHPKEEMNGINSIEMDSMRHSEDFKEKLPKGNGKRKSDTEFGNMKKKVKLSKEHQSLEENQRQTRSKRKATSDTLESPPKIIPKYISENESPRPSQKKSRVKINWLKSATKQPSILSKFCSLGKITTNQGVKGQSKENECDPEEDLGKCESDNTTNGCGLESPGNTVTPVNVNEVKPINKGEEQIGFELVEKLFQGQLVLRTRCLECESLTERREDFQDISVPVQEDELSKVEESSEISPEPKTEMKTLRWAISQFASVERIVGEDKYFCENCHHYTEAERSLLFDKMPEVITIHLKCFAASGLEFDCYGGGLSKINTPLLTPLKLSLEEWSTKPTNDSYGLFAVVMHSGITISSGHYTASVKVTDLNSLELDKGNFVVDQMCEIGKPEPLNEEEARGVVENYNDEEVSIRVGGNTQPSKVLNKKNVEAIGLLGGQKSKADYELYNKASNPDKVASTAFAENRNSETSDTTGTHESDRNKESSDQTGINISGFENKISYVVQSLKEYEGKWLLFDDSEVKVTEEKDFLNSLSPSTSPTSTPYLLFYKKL
Chain of Pyruvate kinase (Leishmania mexicana) (Q27686 2-499 E452W): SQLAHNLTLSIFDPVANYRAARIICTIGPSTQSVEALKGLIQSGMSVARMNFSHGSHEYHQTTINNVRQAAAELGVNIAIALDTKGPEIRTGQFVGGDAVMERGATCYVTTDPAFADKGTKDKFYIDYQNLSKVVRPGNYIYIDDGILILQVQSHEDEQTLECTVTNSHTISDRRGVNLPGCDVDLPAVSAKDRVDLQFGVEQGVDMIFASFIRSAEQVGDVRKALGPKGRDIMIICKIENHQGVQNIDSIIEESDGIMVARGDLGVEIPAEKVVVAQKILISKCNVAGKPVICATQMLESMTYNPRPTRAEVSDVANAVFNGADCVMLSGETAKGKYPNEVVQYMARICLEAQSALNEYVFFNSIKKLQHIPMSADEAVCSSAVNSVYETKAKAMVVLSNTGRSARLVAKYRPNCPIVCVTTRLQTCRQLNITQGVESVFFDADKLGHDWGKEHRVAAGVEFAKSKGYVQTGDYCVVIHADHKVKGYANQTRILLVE
Chain of Cytochrome P450 1A2 (Homo sapiens) (P05177 whole entry, looked up): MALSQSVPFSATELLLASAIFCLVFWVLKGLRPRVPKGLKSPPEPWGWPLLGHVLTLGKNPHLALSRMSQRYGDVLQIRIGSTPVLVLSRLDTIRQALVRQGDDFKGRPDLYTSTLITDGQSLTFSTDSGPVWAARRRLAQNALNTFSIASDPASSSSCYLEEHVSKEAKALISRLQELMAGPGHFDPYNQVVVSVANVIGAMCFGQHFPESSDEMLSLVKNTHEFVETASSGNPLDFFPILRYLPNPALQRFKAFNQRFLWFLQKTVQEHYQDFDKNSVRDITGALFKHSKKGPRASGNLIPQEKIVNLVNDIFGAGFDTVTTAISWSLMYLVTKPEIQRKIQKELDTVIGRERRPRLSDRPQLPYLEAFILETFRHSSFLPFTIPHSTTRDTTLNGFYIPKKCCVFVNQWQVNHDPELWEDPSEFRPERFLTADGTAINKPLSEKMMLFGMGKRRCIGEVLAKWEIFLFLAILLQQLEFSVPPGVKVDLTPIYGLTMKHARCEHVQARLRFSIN
Chain of Luciferin 4-monooxygenase (Photinus pyralis) (P08659 whole entry, looked up): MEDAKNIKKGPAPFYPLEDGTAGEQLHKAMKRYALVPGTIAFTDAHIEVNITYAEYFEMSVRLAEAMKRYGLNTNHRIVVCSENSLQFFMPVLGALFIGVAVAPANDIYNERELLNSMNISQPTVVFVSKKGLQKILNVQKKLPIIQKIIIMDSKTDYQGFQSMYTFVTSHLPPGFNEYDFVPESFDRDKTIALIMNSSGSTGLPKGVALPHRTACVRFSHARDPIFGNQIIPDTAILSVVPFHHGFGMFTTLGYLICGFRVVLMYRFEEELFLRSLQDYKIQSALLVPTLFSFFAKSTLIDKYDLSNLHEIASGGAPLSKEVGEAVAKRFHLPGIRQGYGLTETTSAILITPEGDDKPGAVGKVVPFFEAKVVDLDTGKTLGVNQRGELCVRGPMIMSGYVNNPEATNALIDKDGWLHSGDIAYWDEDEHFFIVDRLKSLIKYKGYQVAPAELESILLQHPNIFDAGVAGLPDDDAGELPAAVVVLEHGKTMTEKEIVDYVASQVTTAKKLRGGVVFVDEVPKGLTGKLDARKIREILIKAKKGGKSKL
Chain of Pyruvate kinase PKM (Homo sapiens) (P14618 whole entry, looked up): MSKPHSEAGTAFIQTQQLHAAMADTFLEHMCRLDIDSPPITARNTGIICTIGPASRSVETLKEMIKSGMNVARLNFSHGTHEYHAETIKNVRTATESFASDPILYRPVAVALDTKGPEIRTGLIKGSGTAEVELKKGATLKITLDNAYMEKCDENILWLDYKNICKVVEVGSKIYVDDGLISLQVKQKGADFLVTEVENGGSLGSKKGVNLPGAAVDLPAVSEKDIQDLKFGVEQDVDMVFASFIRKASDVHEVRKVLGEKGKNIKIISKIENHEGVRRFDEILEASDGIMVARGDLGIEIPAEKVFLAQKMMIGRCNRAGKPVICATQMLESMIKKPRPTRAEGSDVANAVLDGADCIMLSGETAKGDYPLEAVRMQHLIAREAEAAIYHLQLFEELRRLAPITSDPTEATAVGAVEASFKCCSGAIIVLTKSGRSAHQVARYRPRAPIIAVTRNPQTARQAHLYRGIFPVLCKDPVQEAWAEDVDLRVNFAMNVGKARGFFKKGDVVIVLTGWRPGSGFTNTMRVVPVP
Chain of Glucocorticoid receptor (Homo sapiens) (P04150 whole entry, looked up, the tested form may be a part): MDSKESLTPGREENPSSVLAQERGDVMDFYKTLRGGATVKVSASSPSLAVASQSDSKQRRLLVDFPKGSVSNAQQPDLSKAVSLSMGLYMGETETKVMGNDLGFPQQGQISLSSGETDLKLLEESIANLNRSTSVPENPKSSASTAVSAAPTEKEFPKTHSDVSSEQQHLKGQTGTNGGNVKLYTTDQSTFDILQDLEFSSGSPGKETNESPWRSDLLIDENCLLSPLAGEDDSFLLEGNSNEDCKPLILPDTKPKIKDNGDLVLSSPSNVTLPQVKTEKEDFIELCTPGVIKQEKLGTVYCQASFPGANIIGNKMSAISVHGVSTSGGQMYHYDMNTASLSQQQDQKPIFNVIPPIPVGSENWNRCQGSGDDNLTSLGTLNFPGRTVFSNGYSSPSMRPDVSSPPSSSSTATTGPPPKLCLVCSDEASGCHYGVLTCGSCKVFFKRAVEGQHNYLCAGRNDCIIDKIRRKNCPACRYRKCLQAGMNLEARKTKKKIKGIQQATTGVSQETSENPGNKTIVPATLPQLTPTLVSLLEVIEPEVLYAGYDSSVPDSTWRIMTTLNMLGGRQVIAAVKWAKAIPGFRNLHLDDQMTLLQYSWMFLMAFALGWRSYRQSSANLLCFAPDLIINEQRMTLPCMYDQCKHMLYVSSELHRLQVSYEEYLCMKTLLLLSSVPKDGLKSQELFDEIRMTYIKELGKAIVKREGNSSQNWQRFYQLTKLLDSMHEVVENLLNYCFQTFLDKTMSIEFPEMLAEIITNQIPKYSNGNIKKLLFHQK
Chain of Guanine nucleotide-binding protein G(i) subunit alpha-1 (Homo sapiens) (P63096 whole entry, looked up): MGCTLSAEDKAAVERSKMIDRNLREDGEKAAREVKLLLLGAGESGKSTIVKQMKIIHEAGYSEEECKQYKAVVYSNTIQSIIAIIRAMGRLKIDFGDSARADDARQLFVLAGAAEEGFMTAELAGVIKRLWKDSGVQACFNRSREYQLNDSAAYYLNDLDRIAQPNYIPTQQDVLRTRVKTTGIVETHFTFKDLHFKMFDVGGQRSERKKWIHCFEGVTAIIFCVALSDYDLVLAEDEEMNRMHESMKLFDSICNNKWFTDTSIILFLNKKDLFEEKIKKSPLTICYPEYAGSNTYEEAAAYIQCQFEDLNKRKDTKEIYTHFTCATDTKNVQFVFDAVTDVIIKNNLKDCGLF
Chain of 3',5'-cyclic-AMP phosphodiesterase 4B (Homo sapiens) (Q07343 whole entry, looked up): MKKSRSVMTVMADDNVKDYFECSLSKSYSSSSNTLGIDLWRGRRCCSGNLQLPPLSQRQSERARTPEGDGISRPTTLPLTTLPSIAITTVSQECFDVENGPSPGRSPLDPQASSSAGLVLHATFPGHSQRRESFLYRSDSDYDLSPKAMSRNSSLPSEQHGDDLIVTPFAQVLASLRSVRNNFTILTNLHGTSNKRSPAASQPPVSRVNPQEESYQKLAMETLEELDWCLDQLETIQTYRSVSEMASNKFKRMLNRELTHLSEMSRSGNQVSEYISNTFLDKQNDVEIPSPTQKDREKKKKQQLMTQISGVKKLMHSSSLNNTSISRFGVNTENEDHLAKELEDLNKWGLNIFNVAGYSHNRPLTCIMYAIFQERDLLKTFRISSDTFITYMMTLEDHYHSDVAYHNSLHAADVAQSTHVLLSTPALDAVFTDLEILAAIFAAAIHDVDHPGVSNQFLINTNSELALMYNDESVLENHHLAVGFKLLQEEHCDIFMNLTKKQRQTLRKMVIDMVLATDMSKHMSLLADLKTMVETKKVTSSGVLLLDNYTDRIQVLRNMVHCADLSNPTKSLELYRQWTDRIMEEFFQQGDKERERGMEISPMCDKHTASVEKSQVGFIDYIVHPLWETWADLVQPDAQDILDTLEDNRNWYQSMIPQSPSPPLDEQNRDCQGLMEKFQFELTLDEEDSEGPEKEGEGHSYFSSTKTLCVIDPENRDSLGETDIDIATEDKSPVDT

C[C@@H](C(=O)O)c1ccc(C(=O)c2cccs2)cc1
inactive: activity change, negative = inhibition [1] 4.04% [at 17.2 µM] | Potency [2] | activity change, negative = inhibition [3, 21] -1.88% [at 17.2 µM] | activity, negative = inhibition [4, 21] 1.29% [at 17.2 µM] | Potency [5] > 20.6 µM | Potency [6] > 20.6 µM | Potency [7] | Potency [8] | activity change, negative = inhibition ([9]; at 25.7 µM (top of the series)) 0.809% | outcome [10] | Potency [11] | outcome [12] | activity, negative = inhibition [13, 24] 0.517% | activity, negative = inhibition [13, 25] 11.1% | Potency [14] | Potency [15] | Potency [16] | Potency [17]
-2.83%: max response [9, 22]
-2.07%: max response [9, 23]

CCN1CCC[C@@H]1CNC(=O)c1cc(S(N)(=O)=O)ccc1OC
-11.7%: max response [9, 23]
inactive: activity change, negative = inhibition [1] 5.34% [at 38 µM] and 0.665% [at 38 µM] | Potency [2] | activity change, negative = inhibition [3, 21] -3.07% [at 38 µM] and -10.9% [at 38 µM] | activity, negative = inhibition [4, 21] 26.6% [at 38 µM] | Potency [5] > 46 µM | Potency [6] > 46 µM | Potency [7] | Potency [8] | Potency [18] | outcome [19] | outcome [20] | activity change, negative = inhibition ([9]; at 57.5 µM (top of the series)) 3.26%
-12.9%: max response [9, 22]

CC(C)NC[C@H](O)c1cc(O)cc(O)c1
12.4%: max response [9, 23]
14.3%: max response [9, 22]
inactive: Potency [2] | activity change, negative = inhibition ([3]; at 17.2 µM (top of the series)) -4.38% | activity change, negative = inhibition ([3]; at 38 µM (top of the series)) 2.58% | activity, negative = inhibition [4, 21] 14.6% [at 17.2 µM] | Potency [7] | Potency [18] | outcome [19] | outcome [20] | activity change, negative = inhibition ([9]; at 25.7 µM (top of the series)) -2.07% | outcome [10] | Potency [11] | outcome [12] | activity, negative = inhibition [13, 26] 15.2% | activity, negative = inhibition ([13]; at 28.7 µM (top of the series), parasite line B) 4.36% | Potency [14] | Potency [15] | Potency [16] | Potency [17]

NC(=O)OC[C@H](O)COc1ccc(Cl)cc1
active: Potency [2] 10 µM
14%: max response [9, 22]
inactive: activity change, negative = inhibition [1] -4.9% [at 17.2 µM] | activity change, negative = inhibition [3, 21] -9.21% [at 17.2 µM] | activity, negative = inhibition [4, 21] 14.1% [at 17.2 µM] | Potency [5] > 20.6 µM | Potency [6] > 20.6 µM | Potency [7] | Potency [8] | activity change, negative = inhibition ([9]; at 25.7 µM (top of the series)) -1.93% | outcome [10] | outcome [12] | activity, negative = inhibition [13, 24] -2.39% | activity, negative = inhibition [13, 25] -7.73% | Potency [14] | Potency [15] | Potency [16] | Potency [17]
12%: max response [9, 23]

CN(C)[C@@H]1C(=O)C(C(N)=O)=C(O)[C@]2(O)C(=O)C3=C(O)c4c(O)ccc(Cl)c4[C@H](O)[C@H]3C[C@@H]12
8.96%: max response [9, 23]
inactive: Potency [2] | activity change, negative = inhibition ([3]; at 17.2 µM (top of the series)) -15.3% | activity change, negative = inhibition ([3]; at 38 µM (top of the series)) -6.38% | activity, negative = inhibition ([4]; at 17.2 µM (top of the series)) -1.53% | activity, negative = inhibition ([4]; at 38 µM (top of the series)) 3.61% | Potency [5] > 46 µM and > 20.6 µM | Potency [6] > 46 µM and > 20.6 µM | Potency [7] | Potency [8] | Potency [18] | outcome [19] | outcome [20] | activity change, negative = inhibition ([9]; at 25.7 µM (top of the series)) 2.69% | outcome [10] | Potency [11] | outcome [12] | activity, negative = inhibition [13, 26] -26.7% | Potency [14] | Potency [15] | Potency [16] | Potency [17]
4.73%: max response [9, 22]

c1ccc(-c2ccc(N3CC[C@@]4(CCCNC4)C3)cc2)cc1
active: Potency [2] 12.6 µM
inactive: activity change, negative = inhibition [1] 16.6% | activity change, negative = inhibition [3, 21] 10.5% | Potency [6] > 46 µM | Potency [7] | Potency [8] | activity change, negative = inhibition ([9]; at 57.5 µM (top of the series)) 4.33%
15.2%: max response [9, 23]
9.08%: max response [9, 22]
